Experiment [1] can be described thus: qHTS assay to identify small molecule agonists of the sonic hedgehog signaling (Shh) pathway (AID 1259368).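 Also: NIH/3T3-derived 3T3Gli1-Luc cells carrying a stable Gli1-driven firefly luciferase reporter; series mostly up to about 92 µM; nearly all actives have a fitted effect of over 15% in size.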 The gist of the method:
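Quantitative high-throughput format using a Gli1-driven firefly luciferase reporter line derived from NIH/3T3 cells. After a 24 hr compound treatment at 37 C and 5% CO2, luminescence reported Gli1 response element activity.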

Experiment [2] can be described thus: qHTS assay to identify small molecule antagonists of the sonic hedgehog signaling (Shh) pathway (AID 1259369). Also: nearly all actives have a fitted effect of over 45% in size. Also: potency is read from the fitted curve at half-maximal effect. The gist of the method:
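Stable Gli1-Luc reporter NIH/3T3 clone; quantitative HTS in stimulated mode with conditioned medium. Luminescence measured after 24hr compound treatment at 37 C.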

Experiment [3] has as its target Estrogen receptor beta (Homo sapiens) (UniProt Q92731). Briefly: qHTS assay to identify small molecule agonists of the estrogen receptor beta (ER-beta) signaling pathway (AID 1259377; active = well fitted activation curve with a large enough effect in the signal ratio in the repeat runs, not every such curve was filed as active; the % refers to the signal ratio). The gist of the method:
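Measured by fluorescence intensity from a B/G FRET beta-lactamase substrate (2 h, room temperature) in ER-beta-UAS-bla HEK293T cells treated with DMSO-dissolved compounds for 16 hr at 37C and 5% CO2.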

Experiment [4] shares this target. Briefly: qHTS assay to identify small molecule antagonists of the estrogen receptor beta (ER-beta) signaling pathway (AID 1259378; active = well fitted inhibition curve with a large enough effect in the signal ratio in the repeat runs, not every such curve was filed as active; the % refers to the signal ratio; also: potency is read from the fitted curve at half-maximal effect). The gist of the method:
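ER-beta-UAS-bla HEK293T cells in 2% charcoal-stripped FBS medium treated with compound plus 1nM final 17-beta-estradiol for 16 hr at 37C. Beta-lactamase reporter read by FRET substrate fluorescence after 2 hours at room temperature.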

Experiment [5] in a line: qHTS assay to identify small molecule agonists of the androgen receptor (AR) signaling pathway in the presence of an antagonist - cell viability counter screen (AID 1259379; active = well fitted curve in the direction sought with a large enough effect in the repeat runs; an effect the other way counts as inactive or inconclusive; also: nearly all actives have a fitted effect of over 25% in size; also: potency is read from the fitted curve at half-maximal effect). The gist of the method:
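Nilutamide-containing (3.0uM final) MDA-kb2 cultures, 3,000 cells/well, were treated with compounds across 15 concentrations. After 16 hr at 37C with no CO2, cell viability was determined by CellTiter-Fluor fluorescence in the luciferase assay wells.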

Experiment [6] is described as follows: qHTS assay to identify small molecule agonists of the estrogen receptor beta (ER-beta) signaling pathway - cell viability counter screen (AID 1259380; active = well fitted curve in the direction sought with a large enough effect in the repeat runs; an effect the other way counts as inactive or inconclusive; also: nearly all actives have a fitted effect of over 30% in size; also: potency is read from the fitted curve at half-maximal effect). The gist of the method:
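Steps: plate ER-beta-UAS-bla HEK293T cells, rest 6 hr; add compounds in DMSO; incubate 16 hr at 37C, 5% CO2; add FRET substrate 2 hr; add CellTiter-Glo, wait 30 min at room temperature; read luminescence.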

Experiment [7] is described as follows: qHTS assay to identify small molecule antagonists of the estrogen receptor beta (ER-beta) signaling pathway - cell viability counter screen (AID 1259382; active = well fitted curve in the direction sought with a large enough effect in the repeat runs; an effect the other way counts as inactive or inconclusive; also: series mostly up to about 92 µM; nearly all actives have a fitted effect of over 55% in size). An outline of the steps:
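Viability is scored by CellTiter-Glo luminescence (30 min, room temperature) in ER-beta-UAS-bla HEK293T wells already read for reporter fluorescence. Compound exposure lasts 16 hr at 37C alongside 1nM 17-beta-estradiol in charcoal-stripped serum medium.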

Experiment [8] concerns the target Estrogen receptor (Homo sapiens) (UniProt P03372). Put plainly: qHTS assay to identify small molecule agonists of the estrogen receptor alpha (ER-alpha) signaling pathway in the presence of an antagonist (AID 1259383). Also: top concentration of the series differs between compounds; nearly all actives have a fitted effect of over 15% in size. An outline of the steps: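 Readout was ERE-driven luciferase luminescence in VM7Luc4E2 cells, which express full-length ER-alpha endogenously. Compounds were tested at 15 concentrations for 22hr alongside 10.0nM ICI-182,780 (final concentration).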

Experiment [9] in a line: qHTS assay to identify small molecule agonists or antagonists of the thyroid stimulating hormone receptor (TSHR) signaling pathway - wild type cell line counter screen (AID 1259384). An outline of the steps:
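Wild-type Hek293 cells, 800/well, 18 h at 37C, then compound with Ro20-1724 for 30 min RT. cAMP by HTRF (cAMP-d2/anti-cAMP cryptate), 1 h RT, fluorescence read. 15 concentrations, triplicates.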

In experiment [10] the target is Androgen receptor (Homo sapiens) (UniProt P10275). Briefly: qHTS assay to identify small molecule agonists of the androgen receptor (AR) signaling pathway in the presence of an antagonist (AID 1259381). Also: nearly all actives have a fitted effect of over 15% in size. Also: potency is read from the fitted curve at half-maximal effect. An outline of the steps:
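Reporter-gene luminescence from MDA-kb2 cells exposed 16hr at 37C (0% CO2) to 15-point compound titrations with 3.0uM final nilutamide as AR antagonist.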

Each structure is given as a SMILES string. Results filed as inconclusive are left out. Active and inactive are the calls of the source. Unless noted, calls follow the shape of the full dose curve.

Estrogen receptor beta (Homo sapiens), sequence (Q92731 whole entry, looked up): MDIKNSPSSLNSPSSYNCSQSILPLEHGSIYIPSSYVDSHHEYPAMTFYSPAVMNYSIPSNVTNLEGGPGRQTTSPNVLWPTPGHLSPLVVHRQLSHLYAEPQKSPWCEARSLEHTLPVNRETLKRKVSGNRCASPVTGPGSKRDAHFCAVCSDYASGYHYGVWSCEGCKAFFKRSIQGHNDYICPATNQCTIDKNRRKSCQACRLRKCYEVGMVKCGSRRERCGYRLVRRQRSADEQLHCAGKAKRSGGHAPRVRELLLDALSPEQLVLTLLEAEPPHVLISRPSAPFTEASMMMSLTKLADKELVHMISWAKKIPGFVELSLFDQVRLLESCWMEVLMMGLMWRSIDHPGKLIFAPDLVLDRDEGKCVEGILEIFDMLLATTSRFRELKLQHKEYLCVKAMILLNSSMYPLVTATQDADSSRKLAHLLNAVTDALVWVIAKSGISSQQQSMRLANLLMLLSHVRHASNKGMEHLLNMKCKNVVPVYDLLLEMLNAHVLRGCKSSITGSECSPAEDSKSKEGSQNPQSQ
Androgen receptor (Homo sapiens), sequence (P10275 whole entry, looked up): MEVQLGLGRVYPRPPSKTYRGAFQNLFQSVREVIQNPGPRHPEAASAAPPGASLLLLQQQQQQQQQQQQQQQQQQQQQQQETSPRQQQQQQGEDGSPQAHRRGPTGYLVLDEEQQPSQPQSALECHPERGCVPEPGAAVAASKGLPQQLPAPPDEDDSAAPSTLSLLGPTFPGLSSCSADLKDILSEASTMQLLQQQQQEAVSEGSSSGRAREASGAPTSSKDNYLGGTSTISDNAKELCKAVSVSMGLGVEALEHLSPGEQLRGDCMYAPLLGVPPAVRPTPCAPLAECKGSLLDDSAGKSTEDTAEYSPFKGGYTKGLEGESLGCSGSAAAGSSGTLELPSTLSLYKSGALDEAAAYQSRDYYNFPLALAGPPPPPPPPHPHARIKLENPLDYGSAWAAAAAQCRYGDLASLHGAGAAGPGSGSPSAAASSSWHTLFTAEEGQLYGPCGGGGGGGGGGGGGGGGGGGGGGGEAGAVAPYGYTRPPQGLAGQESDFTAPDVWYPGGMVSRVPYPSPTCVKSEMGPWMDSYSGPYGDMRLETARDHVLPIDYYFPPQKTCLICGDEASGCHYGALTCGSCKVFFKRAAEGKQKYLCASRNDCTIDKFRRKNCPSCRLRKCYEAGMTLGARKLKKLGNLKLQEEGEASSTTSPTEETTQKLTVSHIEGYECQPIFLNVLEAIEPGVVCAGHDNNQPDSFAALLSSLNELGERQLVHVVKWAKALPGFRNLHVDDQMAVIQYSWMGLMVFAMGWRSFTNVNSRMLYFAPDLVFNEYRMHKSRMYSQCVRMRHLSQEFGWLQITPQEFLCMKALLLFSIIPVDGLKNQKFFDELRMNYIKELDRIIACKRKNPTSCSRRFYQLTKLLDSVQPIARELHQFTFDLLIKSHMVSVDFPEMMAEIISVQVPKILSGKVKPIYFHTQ
Estrogen receptor (Homo sapiens), sequence (P03372 whole entry, looked up): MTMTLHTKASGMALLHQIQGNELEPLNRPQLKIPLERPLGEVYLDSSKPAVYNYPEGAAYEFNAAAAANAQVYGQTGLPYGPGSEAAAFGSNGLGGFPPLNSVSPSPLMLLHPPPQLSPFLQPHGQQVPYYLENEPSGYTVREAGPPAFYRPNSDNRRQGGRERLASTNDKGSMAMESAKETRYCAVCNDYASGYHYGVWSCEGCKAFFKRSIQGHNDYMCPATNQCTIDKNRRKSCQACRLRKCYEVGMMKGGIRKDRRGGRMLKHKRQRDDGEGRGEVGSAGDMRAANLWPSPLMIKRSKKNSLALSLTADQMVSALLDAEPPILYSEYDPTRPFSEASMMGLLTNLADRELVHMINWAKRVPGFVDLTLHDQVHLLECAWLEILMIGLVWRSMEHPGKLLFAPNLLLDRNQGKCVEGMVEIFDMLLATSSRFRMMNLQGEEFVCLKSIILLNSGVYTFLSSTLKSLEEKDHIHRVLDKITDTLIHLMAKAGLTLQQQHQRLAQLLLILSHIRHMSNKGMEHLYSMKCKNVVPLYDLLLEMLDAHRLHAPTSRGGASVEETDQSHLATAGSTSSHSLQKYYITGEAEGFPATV

On to `CC(=O)c1cc2ccccc2s1`, for which the Potency result in experiment [1], in [2], in experiment [3], in experiment [4], in [5] and in experiment [6] was “inactive” in each case. In addition, the Potency result in [7] and in [8] was “inactive” throughout. Moreover, in [9], the compound was called inactive.
With `O=C(O)C[C@H](NC(=O)OCc1ccccc1)C(=O)O`, the Potency result in experiment [1], in experiment [2], in [3], in experiment [4], in [5] and in experiment [6] was “inactive” throughout. Moreover, the Potency result in [7] and in [8] was “inactive” throughout. Also, the compound was called inactive in experiment [9].
Turning to `C=CC(C)(CCC=C(C)C)OC(=O)CC(C)C` (centres undefined), the Potency result in experiment [1], in experiment [2], in [3], in [4], in [5] and in experiment [6] was “inactive” throughout. Further, the Potency entry in experiment [7] and in [8] was “inactive” each time. Moreover, the outcome in experiment [9] was inactive.
For the compound `C=C(C)C(=O)OCCOCCOC(=O)C(=C)C`, the Potency entry in experiment [1], in experiment [2], in [3], in experiment [4], in experiment [5] and in experiment [6] was “inactive” in each case. For the same compound, in experiment [7], the Potency result was “inactive”.
In the case of `O=C1CCCCCCCCCCOCCCCO1`, the Potency result in experiment [1], in experiment [2], in experiment [3], in [4], in experiment [5] and in experiment [6] was “inactive” throughout. For the same compound, the Potency result in [7] was “inactive”. Also, the result in experiment [9] was inactive.
With `COc1ncnc(NS(=O)(=O)c2ccc(N)cc2)c1OC`, the Potency result in experiment [1], in experiment [2], in [3], in [4], in experiment [5] and in experiment [6] was “inactive” throughout. In addition, the Potency result in [7] and in [8] was “inactive” each time.
Take `O=C(Nc1cccc2c(=O)cc(-c3nn[nH]n3)oc12)c1ccc(OCCCCc2ccccc2)cc1`: the Potency entry in experiment [1], in [2], in [3], in experiment [4] and in experiment [5] was “inactive” throughout. Besides, in experiment [6], the Potency was 10.6 µM (active). Moreover, in experiment [9], the compound was called inactive.
`Oc1cccc(O)c1O`: the Potency result in [1], in experiment [3], in experiment [4], in experiment [5], in experiment [6] and in experiment [7] was “inactive” throughout. For the same compound, in experiment [8], the Potency result was “inactive”. For the same compound, in experiment [2], the Potency was 15.2 µM (active). Also, the result in experiment [9] was inactive.
Turning to `NNC(=O)CP(=O)(c1ccccc1)c1ccccc1`, the Potency entry in [1], in [2], in experiment [3], in experiment [4], in experiment [5] and in [7] was “inactive” each time. In addition, the call in experiment [9] was inactive.
In the case of `CC(C)=CCC/C(C)=C/CC/C(C)=C/C(=O)OCC(=O)[C@@]1(O)CC[C@H]2[C@@H]3CCC4=CC(=O)C=C[C@]4(C)[C@H]3[C@@H](O)C[C@@]21C`, the Potency entry in [1], in experiment [3], in [7] and in [8] was “inactive” in each case. The Potency was 8.41 µM (active) in [2], 13.3 µM (active) in experiment [4], 26.6 µM (active) in experiment [5] and 0.335 µM (active) in experiment [10]. For the same compound, the compound was called inactive in experiment [9].
For the compound `CCCCCCC(C)(C)C(=O)O`, the Potency entry in experiment [1], in experiment [2], in [3], in experiment [4], in experiment [5] and in experiment [6] was “inactive” throughout. Moreover, the Potency result in experiment [10] and in experiment [7] was “inactive” throughout. Moreover, the compound was classed as inactive in experiment [9].
On to `CCCCOc1ccc(OCCCN2CCOCC2)cc1`, for which the Potency result in experiment [1], in experiment [3], in experiment [4], in experiment [5], in experiment [7] and in [8] was “inactive” throughout. Also, the Potency in experiment [2] was 13.3 µM (active). In experiment [9], the result was inactive.
Consider `CC=C(Cl)Cl`, for which the Potency result in experiment [1], in experiment [2], in experiment [3], in experiment [4], in experiment [5] and in [6] was “inactive” each time. Besides, the Potency entry in [7] and in experiment [8] was “inactive” in each case. Moreover, the result in experiment [9] was inactive.
Turning to `CC(C)C=O`, the Potency result in experiment [1], in experiment [2], in experiment [3], in experiment [4], in [5] and in experiment [6] was “inactive” throughout. Besides, the Potency entry in experiment [7] is “inactive”. Besides, in [9], the compound was classed as inactive.
Consider `CO[C@]1(NC(=O)CSC(F)F)C(=O)N2C(C(=O)O)=C(CSc3nnnn3CCO)CO[C@H]21`, for which the Potency entry in experiment [1], in experiment [2], in experiment [3], in [4], in experiment [5] and in experiment [6] was “inactive” each time. Further, the Potency entry in experiment [7] was “inactive”. The result in experiment [9] was inactive.
As for `CCC1NC(=O)c2cc(S(N)(=O)=O)c(Cl)cc2N1` (centres undefined), the Potency entry in experiment [1], in experiment [2], in experiment [3], in experiment [4], in experiment [5] and in [7] was “inactive” each time. Besides, the compound was classed as inactive in experiment [9].
For `CC(=O)Nc1cc(S(=O)(=O)O)cc2cc(S(=O)(=O)O)c(N=Nc3ccccc3)c(O)c12`, the Potency result in [1], in experiment [2], in [3], in [4], in [6] and in experiment [7] was “inactive” each time. Also, in experiment [8], the Potency entry is “inactive”. Besides, in [5], the Potency was 27.3 µM (active).
For the compound `CCn1cc(C(=O)O)c(=O)c2cc(F)c(N3CCNCC3)cc21`, the Potency entry in experiment [1], in experiment [2], in experiment [3], in experiment [4], in experiment [5] and in [6] was “inactive” throughout. In addition, the Potency entry in [7] and in experiment [8] was “inactive” throughout. For the same compound, the outcome in [9] was inactive.
For the compound `O=C1c2ccccc2C(=O)C1c1ccc(Br)cc1`, the Potency entry in experiment [1], in experiment [2], in experiment [3], in experiment [4], in [5] and in [6] was “inactive” throughout. Further, the Potency entry in experiment [10] and in [7] was “inactive” each time. Also, in experiment [9], the outcome was inactive.
With `CCCCCCCCN`, the Potency result in experiment [1], in experiment [2], in experiment [3], in [4], in experiment [5] and in experiment [6] was “inactive” in each case. For the same compound, the Potency entry in [7] was “inactive”. Also, the result in [9] was inactive.
Turning to `Cc1ccc(C(C)(C)O)cc1`, the Potency result in [1], in experiment [2], in [3], in experiment [4], in experiment [5] and in [6] was “inactive” in each case. The Potency result in [7] and in experiment [8] was “inactive” throughout. Also, the call in experiment [9] was inactive.
For the compound `CCC(OCCCOC)OC(C)=O` (centres undefined), the Potency result in experiment [1], in [2], in experiment [3], in [4], in [5] and in experiment [6] was “inactive” each time. For the same compound, the Potency result in [7] was “inactive”. Further, the result in [9] was inactive.
On to `Clc1cc(Cl)nc(Cl)n1`, for which the Potency result in experiment [1], in [2], in experiment [3], in experiment [4], in experiment [6] and in experiment [7] was “inactive” in each case. Further, the call in [9] was inactive.
In the case of `CCCCC(CC)CN` (centres undefined), the Potency entry in [1], in experiment [2], in experiment [3], in [4], in [5] and in experiment [6] was “inactive” in each case. Also, the Potency result in experiment [10], in experiment [7] and in experiment [8] was “inactive” in each case. In [9], the compound was called inactive.

For the origin of these results see PubChem BioAssay (Tox21).
